High-throughput results: PubChem, National Center for Advancing Translational Sciences (NCATS)
JMJD2A Tudor: inhibitors of human JMJD2A Tudor domain | O75164 | Potency, µM (titrated, usually from 114 µM), most hits filed as inhibitors | actives 4.4% (n = 390,000) | AID 504339 | AlphaScreen JMJD2A-Tudor / H3K4me3 peptide binding; further: nearly all actives have a fitted effect of over 50% in size
BAZ2B block: BAZ2B (human) inhibition; Q9UIF8; actives 4.4% (n = 360,000); Potency, µM (highest dose often 114 µM), most hits filed as inhibitors; AID 504333; AlphaScreen BAZ2B-H3K14Ac peptide displacement; further: nearly all actives have a fitted effect of over 60% in size
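Compounds, titrated to a top concentration of 110 uM, were incubated 30 min at room temperature with preformed BAZ2B/acetyl-K14 H3 peptide complex (50 nM each). Proximity signal was measured by AlphaScreen after 20 min with beads.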
L3MBTL1 inh: inhibitors of human L3MBTL1 | Q9Y468 | AlphaScreen L3MBTL1–H3K9me1 peptide binding | Potency, µM (titrated, usually from 57.1 µM), hits mostly inhibitors | AID 485360 | actives 0.66% (n = 230,000); further: nearly all actives have a fitted effect of over 60% in size
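AlphaScreen assay: L3MBTL1 (50 nM final) was preincubated 30 min at room temperature with biotinylated H3(1-15)K9me1 peptide (75 nM final), then 30 min with library compounds; streptavidin donor and nickel chelate acceptor beads (10 ug/mL final) added, 30 min dark.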
PI5P4K alpha inh: PI5P4K alpha (human) kinase inhibition | actives 1.2% (n = 330,000) | max response, % | PI5P4Kalpha enzyme, ADP-Glo luminescence, 60 min; active compounds read low; active means max response of -50% or lower; inconclusive means between -30% and -50%; inactive means -30% or higher; further: value at the top dose of about 77 µM
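Human PI5P4Kalpha with substrate in 0.038 M HEPES pH 7.4, 0.28 mM EGTA, 0.1% CHAPS, 5% DMSO; reaction started with 5 microM ATP (final), 60 min at room temperature. ADP formed read by ADP-Glo luminescence.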
G9a block: inhibitors of human histone lysine methyltransferase G9a. Potency, µM (top dose mostly 102 µM), usual class: inhibitors. G9a H3K9 monomethylation, AlphaScreen, 2 h. actives 8.8% (n = 350,000). AID 504332. Q96KQ7; further: nearly all actives have a fitted effect of over 75% in size
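Compounds were preincubated with 20 nM G9a for 15 min, after which biotinylated H3K9 peptide (500 nM) and SAM (20 uM) started a 2 h room-temperature reaction. Monomethylated product was quantified by antibody-based AlphaScreen chemiluminescence.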
HP1b binding inh: inhibitors of HP1-beta chromodomain binding to methylated histone tails; AlphaScreen HP1-beta / biotin-H3K9me3 peptide binding; actives 0.56% (n = 390,000); Potency, µM (top dose mostly 114 µM), most hits filed as inhibitors; P83916; further: nearly all actives have a fitted effect of over 70% in size
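HP1-beta protein (50 nM final) preincubated 30 min at room temperature with biotinylated H3(1-18)K9me3 peptide (50 nM) in PBS pH 7.4, 0.01% Tween-20, then compound added for 30 min. AlphaScreen streptavidin donor/nickel chelate acceptor beads (10 ug/mL final), 30 min dark, luminescence read.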
Hits are given with their value; - = inactive; ? = inconclusive; . = no result given; [ ] = another dose, or the depositor's remark. Most compounds without a hit are left out; they make up all but 11% or so of the library. Unless noted, the call rests on the fitted dose curve; in most records, active means well fitted inhibition curve with a large enough effect; inconclusive means small, poorly fitted or top-dose-only effect; inactive means no such curve, though single readings can be large or run the other way.

SMILES | JMJD2A Tudor | BAZ2B block | L3MBTL1 inh | PI5P4K alpha inh | G9a block | HP1b binding inh
Cc1ccc(S(=O)(=O)NCC(c2ccc(N(C)C)cc2)N2CCc3ccccc32)cc1 (configuration not stated) | 14µM | 6.3µM | . | . | 11µM | ?
Cc1ccc(NC(=O)CSc2nnc(N)s2)cc1S(=O)(=O)N1CCOCC1 | - | - | - | - | 50.1µM | -
COc1cc(/C=N/Nc2nc(C)cc(=O)[nH]2)ccc1O | - | - | . | - | -[0.501 µM] | -
CC(=O)N1CC=CC1(C)C(=O)O (configuration not stated) | - | - | - | - | 50µM | -
Cc1nc2ccccc2c(=O)n1NC(=O)COc1ccccc1 | - | - | . | . | -[12.7 µM] | -
O=C(O)c1ccccc1SC1CC(=O)N(c2ccc3c(c2)OCO3)C1=O (configuration not stated) | - | - | - | - | 1.6µM | -
Cc1ncoc1C(=O)N1CCCC(C(=O)c2ccc(C(F)(F)F)cc2)C1 (configuration not stated) | - | - | - | - | 25.1µM | -
COc1ccc(OCC(=O)N/N=C/c2cccc3cccnc23)cc1 | 79.4µM | . | . | - | . | -
O=C(CN1CCN(S(=O)(=O)c2ccc(F)c(Cl)c2)CC1)N1CCOCC1 | - | - | - | - | 1.12µM | -
O=C(CSc1ccc(Br)cc1)NCC1CCCO1 (configuration not stated) | - | - | - | - | 39.8µM | -
CCOC(=O)C1CCN(Cc2ccc(OC)c(OCc3ccccc3)c2)CC1 | - | 56µM | - | - | 28µM | -
CCOc1ccccc1C1C(C(=O)Nc2ccccc2)=C(C)Nc2nc(SCC(=O)c3ccc(C)cc3)nn21 (configuration not stated) | - | - | . | . | - | -
COc1ccc(Cl)cc1S(=O)(=O)N1CCN(S(=O)(=O)c2ccc3c(c2)OCCO3)CC1 | - | . | . | . | . | .
Cc1ccc(-c2cn3nc(N4CCCC(C(=O)NCc5ccccc5F)C4)sc3n2)cc1 (configuration not stated) | - | - | . | . | - | -
O=S(=O)(c1ccccc1)N1CCC[C@@]2(CCN(Cc3nccs3)C2)C1 | . | . | . | . | -[12.7 µM] | .
Clc1cc(Br)ccc1OCCCNCc1ccccc1 | 2.82µM | ? | - | - | 7.08µM | ?
COc1ccc(S(=O)(=O)c2cn(C)c3cc(N4CCCCCC4)c(F)cc3c2=O)cc1 | - | - | . | . | - | -
O=C(CN1CCCCC1)Nc1ccccc1 | - | - | . | - | - | -
CN(C)c1ncc2nc(CCc3ccccc3)c(=O)n(Cc3cccs3)c2n1 | . | . | . | . | -[0.501 µM] | .
O=C1c2ccccc2NC(c2cccc(O)c2)N1O (configuration not stated) | - | - | . | - | 45µM | -
Nc1c(Cl)ncnc1Nc1ccc(C(=O)O)cc1 | 13µM | . | . | - | . | -
Cc1cc2c(cc1NS(=O)(=O)c1ccc(NC(=O)CC(C)C)cc1)n(C)c(=O)c(=O)n2C | - | - | . | . | - | -
COc1ccccc1-n1c(SCC(=O)c2ccc(O)cc2O)nc2cc([N+](=O)[O-])ccc21 | 25.1µM | ? | - | - | ? | -
CCOc1ccc2nc(/N=C/c3c(C)[nH]n(-c4ccc(C)cc4)c3=O)sc2c1 | - | ? | - | - | ? | -
Cc1nn(-c2ccccc2)c2c1N(CC(=O)NCc1ccc(N(C)C)cc1)C(=O)CS2 | - | ? | . | . | - | -
SMILES | JMJD2A Tudor | BAZ2B block | L3MBTL1 inh | PI5P4K alpha inh | G9a block | HP1b binding inh
CC(C)c1cc(C(C)C)c(S(=O)(=O)Nc2cccc3cccnc23)c(C(C)C)c1 | - | . | . | . | . | .
COc1ccc(S(=O)(=O)N/N=C(/C)c2ccc(C)o2)cc1 | - | . | . | - | . | -
CCc1ccccc1NC(=O)CSc1nc2ccccc2nc1Cc1cccc(OC)c1 | - | - | . | . | - | -
N#CC1=C(N)N=C(SCc2ccccc2)C(C(N)=O)C12CCCCC2 (configuration not stated) | - | ? | - | . | -[12.7 µM] | -
Cc1sc2nc(CC(=O)N3CCCC3)[nH]c(=O)c2c1C | - | - | - | - | 28µM | -
CCn1c(C)[n+](Cc2ccccc2)c2ccc(C(=O)OC)cc21 | - | . | . | - | 32µM | -
CC(=O)NCCNc1ccnc(-c2ccccc2C)n1 | . | . | . | . | -[0.501 µM] | .
O=C(COCc1cc(-c2ccco2)on1)Nc1ccc(OC(F)(F)F)cc1 | - | - | . | . | ? | -
COc1ccccc1C(=O)NC(=S)Nc1cc(C(=O)O)ccc1C | - | - | . | - | 45µM | -
Cc1nc2c(C(=O)N3CCOCC3)cnn2c(C)c1Cc1cccc(Cl)c1 | . | - | - | . | 50.1µM | .
CCSC1=NC2(CCN(C(=O)NC3CCCCC3)CC2)N=C1c1ccc(C)cc1 | - | - | . | . | - | -
Cc1ccc(N(CC(=O)Nc2ccc(Br)cc2)S(=O)(=O)c2cccs2)cc1 | - | . | . | . | - | -
CCOC(=O)CCc1cc(F)c(S(=O)(=O)N2CCN(S(=O)(=O)c3ccc4c(c3)OCCO4)CC2)cc1F | - | . | . | . | . | .
COc1ccc(NC(=O)Cn2c(=O)n(Cc3ccco3)c(=O)c3oc4ccccc4c32)cc1Cl | - | - | . | . | - | -
CCN(CC)c1ccc(/C=C/c2ccc3ccc(OC)cc3[n+]2CC)cc1 | 13µM | 40µM | . | - | 25µM | ?
O=C1C[C@H](c2ccc(-c3ccccc3)cc2)N1S(=O)(=O)c1ccccc1[N+](=O)[O-] | - | . | . | . | . | -
CCOC(=O)c1cc(-c2ccccc2)sc1N | ? | ? | - | - | 8.91µM | ?
CC1=NN(c2ccccc2)C(=O)C1/C=C1\NC(=S)NC1=O (configuration not stated) | 56µM | ? | . | -74 | ? | ?
Cc1cc(OCCOCCNCc2ccccc2)ccc1C(C)C | 20µM | ? | - | - | 10µM | ?
CCC(C(=O)OC)n1nnc2sc(-c3ccccc3)cc2c1=O (configuration not stated) | - | - | . | . | - | -
Cc1ccc2c(Cn3ccnc3)cc(=O)oc2c1C | - | - | . | - | - | -
CCc1cc2c(cc3c(=O)n(CC(=O)NCCc4ccc(OC)cc4OC)nc(CC)n32)s1 | - | - | . | . | - | -
COc1ccc(-n2cc(-c3ccccc3)nc2SCC(=O)Nc2ccccc2)cc1Cl | ? | ? | . | . | ? | -
